# Source: the supplement of paper PMC8728848
# This is one part of a sample in which the strongest signals are shown more often than they occur.
# What was measured:
# Assay in all cases: glycan array binding signal (z-score within array); higher = stronger binding
# Conditions in all cases: glycan notation: IUPAC condensed, linker removed
# [1] = biological target: Fuc(a1-2)Gal(b1-3)GalNAc
# Summary of the method: (§1)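 The binding signal is a Z-score computed within each array and averaged over linkers. Arrays of the same protein sequence at different concentrations or buffers were also averaged together. Data originate from 3228 arrays in the Consortium for Functional Glycomics database, kept only where the protein sequence was available.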
# [2] = biological target: Fuc(a1-2)Gal(b1-3)GalNAc(b1-3)Gal
# Summary of the method: as §1
# [3] = biological target: Fuc(a1-2)Gal(b1-3)GlcNAc(b1-3)Gal(b1-4)Glc
# Summary of the method: as §1
# [4] = biological target: Fuc(a1-2)Gal(b1-4)Glc
# Summary of the method: as §1
# [5] = biological target: Fuc(a1-2)[GalNAc(a1-3)]Gal(b1-4)Glc
# Summary of the method: as §1
# [6] = biological target: Fuc(a1-3)GlcNAc
# Summary of the method: as §1
# [7] = biological target: Fuc(a1-3)[Gal3S(b1-4)]Glc6S
# Summary of the method: as §1
# [8] = biological target: Gal(a1-3)Gal
# Summary of the method: as §1
# [9] = biological target: Gal(a1-4)Gal(b1-4)GlcNAc(b1-2)Man(a1-3)[Gal(a1-4)Gal(b1-4)GlcNAc(b1-2)Man(a1-6)]Man(b1-4)GlcNAc(b1-4)GlcNAc
# Summary of the method: as §1
# [10] = biological target: Gal(a1-4)Gal(b1-4)GlcNAc(b1-3)Gal(b1-4)Glc
# Summary of the method: as §1
# [11] = biological target: Gal(b1-3)GlcNAc
# Summary of the method: as §1
# [12] = biological target: Gal(b1-3)GlcNAc(b1-3)Gal(b1-4)Glc
# Summary of the method: as §1
# [13] = biological target: Gal(b1-3)[Fuc(a1-4)]GlcNAc
# Summary of the method: as §1
# [14] = biological target: Gal(b1-3)[Fuc(a1-4)]GlcNAc(b1-3)Gal(b1-4)[Fuc(a1-3)]GlcNAc
# Summary of the method: as §1
# [15] = biological target: Gal(b1-3)[Neu5Ac(b2-6)]GalNAc
# Summary of the method: as §1
# [16] = biological target: Gal(b1-4)GlcNAc(b1-2)Man(a1-6)[GlcNAc(b1-2)Man(a1-3)]Man(b1-4)GlcNAc(b1-4)GlcNAc
# Summary of the method: as §1
# [17] = biological target: Gal(b1-4)GlcNAc(b1-6)Gal(b1-4)GlcNAc
# Summary of the method: as §1
# [18] = biological target: Gal(b1-4)GlcNAc(b1-6)GalNAc
# Summary of the method: as §1
# [19] = biological target: Gal3S(b1-4)Glc
# Summary of the method: as §1
# [20] = biological target: Gal3S6S(b1-4)GlcNAc6S
# Summary of the method: as §1
# [21] = biological target: Gal6S(b1-4)Glc
# Summary of the method: as §1
# [22] = biological target: GalNAc(b1-3)Gal(a1-4)Gal(b1-4)GlcNAc
# Summary of the method: as §1
# [23] = biological target: Glc(a1-6)Glc(a1-6)Glc
# Summary of the method: as §1
# [24] = biological target: Glc(b1-4)Glc
# Summary of the method: as §1
# [25] = biological target: GlcNAc(b1-3)[GlcNAc(b1-4)][GlcNAc(b1-6)]GlcNAc
# Summary of the method: as §1
# [26] = biological target: Kdn(a2-3)Gal(b1-3)GalNAc
# Summary of the method: as §1
# [27] = biological target: Man(a1-2)Man(a1-2)Man(a1-3)Man
# Summary of the method: as §1
# [28] = biological target: Man(a1-3)[Man(a1-6)]Man(a1-6)[Man(a1-3)]Man(b1-4)GlcNAc(b1-4)GlcNAc
# Summary of the method: as §1
# [29] = biological target: Neu5Ac(a2-3)Gal(b1-3)GlcNAc(b1-3)GalNAc
# Summary of the method: as §1
# [30] = biological target: Neu5Ac(a2-3)Gal(b1-4)GlcNAc(b1-3)Gal(b1-4)GlcNAc(b1-3)Gal(b1-4)GlcNAc
# Summary of the method: as §1
binder,measurement,setting,value
"SBD (Rhizopus oryzae), P07683 (protein) ASIPSSASVQLDSYNYDGSTFSGKIYVKNIAYSKKVTVVYADGSDNWNNNGNIIAASFSGPISGSNYEYWTFSASVKGIKEFYIKYEVSGKTYYDNNNSANYQVS",glycan array binding signal (z-score),[1],0.019
same,glycan array binding signal (z-score),[2],2.93
same,glycan array binding signal (z-score),[3],2.1
same,glycan array binding signal (z-score),[4],-0.623
same,glycan array binding signal (z-score),[5],-0.2
same,glycan array binding signal (z-score),[6],0.165
same,glycan array binding signal (z-score),[7],0.589
same,glycan array binding signal (z-score),[8],-0.697
same,glycan array binding signal (z-score),[9],2.59
same,glycan array binding signal (z-score),[10],0.2
same,glycan array binding signal (z-score),[11],0.042
same,glycan array binding signal (z-score),[12],2.02
same,glycan array binding signal (z-score),[13],-0.029
same,glycan array binding signal (z-score),[14],0.121
same,glycan array binding signal (z-score),[15],-0.657
same,glycan array binding signal (z-score),[16],-0.081
same,glycan array binding signal (z-score),[17],0.47
same,glycan array binding signal (z-score),[18],-0.13
same,glycan array binding signal (z-score),[19],0.207
same,glycan array binding signal (z-score),[20],0.19
same,glycan array binding signal (z-score),[21],-0.476
same,glycan array binding signal (z-score),[22],-0.155
same,glycan array binding signal (z-score),[23],-0.213
same,glycan array binding signal (z-score),[24],-0.436
same,glycan array binding signal (z-score),[25],-0.005
same,glycan array binding signal (z-score),[26],0.62
same,glycan array binding signal (z-score),[27],5.61
same,glycan array binding signal (z-score),[28],-0.313
same,glycan array binding signal (z-score),[29],2
same,glycan array binding signal (z-score),[30],-0.668
